Rows were chosen to be rich in hits. Some 3.5% of all compounds tested hit in one or more screens of this group.
MITF inh: human MITF inhibition, primary screen. O75030. AlphaScreen MITF homodimerization, bead proximity signal. inhibition, % at 2.6 µM. hit rate 0.91% among 650,000. AID 1259374; in the data active = inhibition above about 50%
Target sequence (O75030 whole entry, looked up): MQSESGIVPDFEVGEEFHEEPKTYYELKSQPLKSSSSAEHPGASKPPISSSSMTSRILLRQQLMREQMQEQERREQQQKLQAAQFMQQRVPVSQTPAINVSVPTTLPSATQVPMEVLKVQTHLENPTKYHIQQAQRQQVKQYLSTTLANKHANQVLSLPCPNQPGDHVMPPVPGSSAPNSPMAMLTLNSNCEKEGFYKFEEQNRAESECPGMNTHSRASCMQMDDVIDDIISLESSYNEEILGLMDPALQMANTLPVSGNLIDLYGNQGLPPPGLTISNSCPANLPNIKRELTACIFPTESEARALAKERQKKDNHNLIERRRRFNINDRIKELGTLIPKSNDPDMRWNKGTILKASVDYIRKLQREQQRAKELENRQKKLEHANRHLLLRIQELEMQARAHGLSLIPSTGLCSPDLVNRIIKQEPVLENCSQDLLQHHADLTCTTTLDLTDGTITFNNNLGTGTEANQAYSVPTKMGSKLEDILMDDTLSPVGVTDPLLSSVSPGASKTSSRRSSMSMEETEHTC
TEAD-YAP block: TEAD-YAP interaction inhibition | HEK-TIYL cells, TEAD-Gal4/YAP UAS-luciferase luminescence | inhibition, % at 9.12 µM | hit rate 1.4% among 640,000 | AID 1259422; in the data active = inhibition above about 32%
FBW7 act: human FBW7 E3 ligase activation, primary screen | Q969H0 | AlphaScreen FBW7–phospho-cyclin E peptide binding, activator screen | normalized activity (activation), % at 26.1 µM | hit rate 0.13% among 650,000 | AID 1259310; in the data active = normalized activity above about 1.9%;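 note: purified mutant Fbw7 with reduced substrate affinity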
GPR151 ag: human GPR151 activation; Q8TDV0; PathHunter beta-arrestin GPR151 cells, luminescence; activation, % at 11.2 µM; hit rate 1% among 650,000; in the data active = activation above about 4.9%
MITF inh conf: confirmation of human MITF inhibitors | inhibition, % at 2.6 µM | AlphaScreen MITF homodimerization, biotin/His-MITF beads | AID 1259372 | shares compounds with MITF inh | hit rate 16% among 4,700;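 active = inhibition above a cutoff derived from the DMSO control wells, cut at about 28% in these data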;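 note: inhibitors lower the bead chemiluminescence by keeping MITF from dimerizing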
AS interf DR: counter-screen: compounds optically interfering with AlphaScreen. shares compounds with MITF inh. AlphaScreen optical interference counterscreen, cell-free. IC50, µM. hit rate 6% among 480. AID 1259373; call rule not given here
AlphaScreen intf2: optically interferes with AlphaScreen signal. inhibition, % at 2.6 µM. LysRS AlphaScreen counterscreen, signal interference, triplicate. hit rate 7.6% among 4,700. AID 1259376. shares compounds with MITF inh;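 active = inhibition above a cutoff derived from the DMSO control wells, cut at about 30% in these data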
Large screens that a line does not name were inactive (follow-up assays come after a bar, where shown); ! = a repeat was not active.

CCOc1ccc(C2C(C(=O)Nc3cnc4ccccc4c3)c3ccccc3C(=O)N2CCN2CCOCC2)cc1 (configuration not stated)	none
CCCC1CCC(C2CCC(=O)CC2)CC1 (configuration not stated)	MITF inh 53 | MITF inh conf inactive | AlphaScreen intf2 inactive
CN(C)CC(C)(C)CNCC(=O)Nc1ccc(OC(F)(F)F)cc1	MITF inh 55 | MITF inh conf inactive | AlphaScreen intf2 inactive
Cc1cc(C)nc(SCc2nnc(SCC(=O)Nc3nccs3)o2)n1	MITF inh 72 | MITF inh conf 77 | AlphaScreen intf2 31
OCc1ccc2c(c1)OCCOCCOc1cc(CO)ccc1OCCOCCO2	none
CCOC(=O)C1CCN(C(=O)c2cc3nc(-c4ccc(OC)cc4)cc(C(F)(F)F)n3n2)CC1	MITF inh 61.2 | MITF inh conf inactive | AlphaScreen intf2 inactive
O=C1CCC(CCNCc2ccc(F)cc2)N1CC1(c2ccccc2)CCOCC1 (configuration not stated)	MITF inh 51 | MITF inh conf inactive | AlphaScreen intf2 inactive
CN(C)CCS(=O)c1cc(-c2cn[nH]c2)ccc1NC(=O)[C@@H]1Cc2cc(F)ccc2CN1 (some centres not stated)	MITF inh 75!, FBW7 act 1.9! | MITF inh conf 68 | AS interf DR inactive | AlphaScreen intf2 inactive
O=C(CN1CCC(N2CCCCC2)CC1)c1ccc2c(c1)OCCO2	MITF inh 58 | MITF inh conf inactive | AlphaScreen intf2 inactive
O=C(NNC(=S)Nc1ccc2c(c1)OCO2)c1ccccn1	MITF inh 116.9 | MITF inh conf 95.7 | AlphaScreen intf2 91.2
Cc1ccc(C(=O)OCc2cn3ccccc3n2)cc1	MITF inh 51.1 | MITF inh conf inactive | AlphaScreen intf2 inactive
O=C(NC1CCCCC1)c1cnc(N2CCN(c3ncccn3)CC2)c2ccccc12	none
CC1CCN(C2=NC(=O)/C(=C\c3ccccc3Cl)S2)CC1	none
Cc1nn(C)c(C)c1-c1nc(NCCCN2CCCC2=O)c2ncn(-c3ccccc3)c2n1	none
Cc1ccc(OCC(=O)Nc2cc(-c3nn4c(C)nnc4s3)ccc2C)c(C)c1	none
O=C(Nc1ccc(N2CCOCC2)cc1)C1CCN(c2ccc(Nc3ccc4ncccc4c3)nn2)CC1	TEAD-YAP block 40
CCOc1ccc(-c2nc(CSCC(=O)NCCCN3CCCC3)c(C)o2)cc1	none
COc1cccc(CNC(=O)c2cc3oc4ccccc4c3n2C)c1	none
CCN(CC)C(=O)C1CCCN(Cc2sccc2C)C1 (configuration not stated)	MITF inh 51 | MITF inh conf inactive | AlphaScreen intf2 inactive
O=C(Nc1nc(-c2csc(NC(=O)c3ccc(S(=O)(=O)N4CCCC4)cc3)n2)cs1)c1ccc(S(=O)(=O)N2CCCC2)cc1	none
COC(=O)C1CCN(C(=O)c2cc3c(=O)n4cc(C)ccc4nc3n2Cc2ccccc2)CC1	none
COc1ccc(CCNc2ncnc3sccc23)cc1OC	TEAD-YAP block 56
CS(=O)(=O)N(CC(=O)N1CCN(Cc2ccc3c(c2)OCO3)CC1)c1ccc(F)cc1	MITF inh 75 | MITF inh conf inactive | AlphaScreen intf2 inactive
COc1ccc(-c2nc(N)c3cc(OC)c(OC)cc3n2)cc1	none
COc1cc(CN2CCC(C(=O)N3CCCC(C)C3)CC2)cc(Br)c1O (configuration not stated)	MITF inh 51.6 | MITF inh conf inactive | AlphaScreen intf2 inactive
Cc1cc(C)n(CCNC2CCN(c3ccc(C(=O)NC(C)c4ccccc4)cc3)CC2)n1 (configuration not stated)	MITF inh 91 | MITF inh conf inactive | AlphaScreen intf2 inactive
COc1ccc(C)cc1NC(=O)C(C(C)C)N1C(=O)c2ccccc2C1=O (configuration not stated)	MITF inh 71 | MITF inh conf inactive | AlphaScreen intf2 inactive
CCc1ccc(NC(=O)CSc2nnc(-c3ccncc3)n2CCCN(C)C)cc1	MITF inh 88 | MITF inh conf inactive | AlphaScreen intf2 inactive
CCN1CCN(CC(=O)Nc2ccc(N3CCCCC3)cc2)CC1	MITF inh 81.0 | MITF inh conf inactive | AlphaScreen intf2 inactive
O=[N+]([O-])c1ccc(N2CCN(Cc3ccccc3[N+](=O)[O-])CC2)cc1	none
CC(=O)Nc1ccc(-c2cn3c4c(sc3n2)CCCC4)cc1	none
O=C(CN1CCSCC1)N/N=C/c1cccnc1	MITF inh 51.2 | MITF inh conf inactive | AlphaScreen intf2 inactive
CCN1CCN(CCCOc2ccc(CCC(C)=O)cc2)CC1	MITF inh 56 | MITF inh conf inactive | AlphaScreen intf2 inactive
C=CCc1cc(C)ccc1OCCCCn1ccnc1	MITF inh 74 | MITF inh conf 35 | AS interf DR inactive | AlphaScreen intf2 inactive
COc1ccc(CN2CCN(Cc3ccc(Br)cc3)CC2)cc1OC	MITF inh 74 | MITF inh conf inactive | AlphaScreen intf2 inactive
O=C(c1ccncc1)N1CCN(Cc2cccc(Oc3ccccc3)c2)CC1	none
CCN(CC(=O)Nc1ccccc1C(F)(F)F)CC(=O)NC1CCCc2ccccc21 (configuration not stated)	MITF inh 81.3 | MITF inh conf inactive | AlphaScreen intf2 inactive
O=C(Cn1c(=O)n(Cc2ccccc2Cl)c(=O)c2cccnc21)Nc1ccccc1	none
COCCCNC(=O)/C(C#N)=C/c1ccc(-c2ccc(C(=O)O)c(Cl)c2)o1	MITF inh 63.5 | MITF inh conf 66.7 | AS interf DR inactive | AlphaScreen intf2 inactive
Cc1cccc(CN2CCN(Cc3ccccn3)CC2)c1	MITF inh 72 | MITF inh conf inactive | AlphaScreen intf2 inactive
CCN(CC)c1ccc(C(c2c(C)[nH][nH]c2=O)c2c(C)[nH][nH]c2=O)cc1	MITF inh 77 | MITF inh conf 71 | AlphaScreen intf2 inactive
O=C(Nc1ccccc1C(F)(F)F)c1ccc(NC(=O)c2ccco2)cc1	none
COc1cccc(CN2CCN(Cc3ccco3)CC2)c1OC	none
O=C1CSC(=Nc2cccc(Br)c2)N1	MITF inh 53 | MITF inh conf inactive | AlphaScreen intf2 inactive
CCCNc1nc(-c2c(C)nn(C)c2C)nc2c1ncn2-c1ccsc1	none
COc1cccc(CN2CCN(Cc3cccc(OC)c3OC)CC2)c1	MITF inh 74 | MITF inh conf inactive | AlphaScreen intf2 inactive
O=C(Cn1c2ccccc2c(=O)c2ccccc21)Oc1ccc(Cl)cc1Cl	none
CCOC(=O)C1(CCc2ccccc2)CCN(C(=O)CCn2cnnn2)CC1	MITF inh 60.8 | MITF inh conf inactive | AlphaScreen intf2 inactive
CC1CCCCN1CC(=O)Nc1ccccc1N1CCCCC1 (configuration not stated)	MITF inh 53 | MITF inh conf inactive | AlphaScreen intf2 inactive
Cc1cccc(C)c1OCCOCCNCCN	MITF inh 54.6 | MITF inh conf inactive | AlphaScreen intf2 inactive
CCOc1cc(/C=N/NC(=O)c2nnn(-c3nonc3N)c2-c2ccccc2)ccc1O	none
CC(C)CN1CCN(Cc2ccc3cccc(F)c3n2)CC1CCO (configuration not stated)	none

Screening data from PubChem BioAssay.
